1 sequence from publication PMC7862700, “An all-to-all approach to the identification of sequence-specific readers for epigenetic DNA modifications on cytosine” can be followed below.

Common to all, as to test: DAPPL (digital affinity profiling via proximity ligation, sequencing); 10 mM Tris-HCl pH 7.5, 50 mM NaCl, 1 mM DTT, 4% glycerol, room temperature, 30 min; GST-TFs on glutathione beads, 16-mer random dsDNA library, 0.1% formaldehyde crosslink after washing; high values mean tight binding
One assay deals with T1, FEV (Homo sapiens, UniProt Q99581 1-238).
T1 sequence: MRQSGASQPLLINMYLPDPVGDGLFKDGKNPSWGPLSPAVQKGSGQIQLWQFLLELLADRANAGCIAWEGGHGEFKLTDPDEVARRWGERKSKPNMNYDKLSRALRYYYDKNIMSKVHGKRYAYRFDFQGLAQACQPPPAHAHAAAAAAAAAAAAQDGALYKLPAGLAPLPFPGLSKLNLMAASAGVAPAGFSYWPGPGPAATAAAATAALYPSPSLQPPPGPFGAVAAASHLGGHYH
As to conditions: protein: recombinant; tags: N-terminal GST; dsDNA, one strand shown. The method in brief:
(§1)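 Binding signal is defined as a hexamer's read frequency for one factor over its frequency for the tag-only sample. To obtain reads, GST-fused human transcription factors were expressed in yeast, captured on glutathione beads, barcoded with DNA and pooled with that sample. Pools met 200 nmole of a 16-mer random double-stranded DNA library in Tris/NaCl/DTT/glycerol buffer for 30 min at room temperature before washing, 0.1% formaldehyde crosslinking, proximity ligation (BsaI/T4 ligase, 1 h, 37 °C), PCR and Illumina NextSeq500 sequencing.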

In the next assay the target is ETV5 (Homo sapiens, UniProt P41161 1-510). As to conditions: protein: recombinant; tags: N-terminal GST; dsDNA, one strand shown. In a few lines:
as §1

The next assay addresses HSF1 (Homo sapiens, UniProt Q00613 1-529). As to conditions: protein: recombinant; tags: N-terminal GST; chain copies: 3; dsDNA, one strand shown. In a few lines: as §1
A further assay concerns the target T2, SPIC (Homo sapiens, UniProt Q8N5J4 1-248).
T2 sequence: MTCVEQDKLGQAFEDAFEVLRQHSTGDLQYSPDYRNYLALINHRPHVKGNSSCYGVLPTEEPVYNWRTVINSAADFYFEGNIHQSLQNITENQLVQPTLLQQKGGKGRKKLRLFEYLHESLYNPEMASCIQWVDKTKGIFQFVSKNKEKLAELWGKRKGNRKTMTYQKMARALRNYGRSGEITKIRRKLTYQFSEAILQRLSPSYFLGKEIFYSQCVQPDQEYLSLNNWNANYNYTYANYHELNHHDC
As to conditions: protein: recombinant; tags: N-terminal GST; dsDNA, one strand shown. The method in brief:
as §1

For the next assay, the target named is ELF4 (Homo sapiens, UniProt Q99607 1-663). The note with it: protein: recombinant; tags: N-terminal GST; dsDNA, one strand shown. In a few lines: as §1
Chain of ELF4 (Q99607 whole entry): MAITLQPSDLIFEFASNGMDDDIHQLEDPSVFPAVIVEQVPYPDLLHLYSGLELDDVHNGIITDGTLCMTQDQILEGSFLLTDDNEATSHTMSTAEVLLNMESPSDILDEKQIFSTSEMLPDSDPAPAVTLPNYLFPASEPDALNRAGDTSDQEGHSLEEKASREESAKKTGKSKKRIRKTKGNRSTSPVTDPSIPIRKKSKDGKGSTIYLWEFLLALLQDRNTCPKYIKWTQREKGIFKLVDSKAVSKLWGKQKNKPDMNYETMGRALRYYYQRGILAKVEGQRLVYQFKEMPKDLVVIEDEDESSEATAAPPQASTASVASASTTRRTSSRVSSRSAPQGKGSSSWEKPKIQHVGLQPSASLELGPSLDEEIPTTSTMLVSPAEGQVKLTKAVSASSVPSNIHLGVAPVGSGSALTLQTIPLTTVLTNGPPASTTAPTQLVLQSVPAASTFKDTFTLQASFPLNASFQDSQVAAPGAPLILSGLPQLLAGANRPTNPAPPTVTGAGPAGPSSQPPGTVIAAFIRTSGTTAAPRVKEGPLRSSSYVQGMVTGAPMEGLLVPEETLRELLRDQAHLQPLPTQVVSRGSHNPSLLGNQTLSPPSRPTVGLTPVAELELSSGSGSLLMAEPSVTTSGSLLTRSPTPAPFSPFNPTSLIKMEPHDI
A further assay concerns the target T3, ELK4 (Homo sapiens, UniProt P28324-2 1-405).
T3 sequence: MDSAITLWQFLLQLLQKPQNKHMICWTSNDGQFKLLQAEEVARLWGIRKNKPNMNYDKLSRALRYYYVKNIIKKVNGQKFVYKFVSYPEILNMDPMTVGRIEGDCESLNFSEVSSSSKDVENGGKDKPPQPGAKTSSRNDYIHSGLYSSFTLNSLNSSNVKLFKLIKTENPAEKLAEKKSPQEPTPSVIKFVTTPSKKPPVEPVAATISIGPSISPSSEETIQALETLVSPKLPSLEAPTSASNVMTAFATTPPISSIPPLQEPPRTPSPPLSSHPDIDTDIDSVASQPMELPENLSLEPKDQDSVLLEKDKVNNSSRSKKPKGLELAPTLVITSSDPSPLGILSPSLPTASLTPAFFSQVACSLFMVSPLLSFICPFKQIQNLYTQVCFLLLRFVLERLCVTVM
As to conditions: protein: recombinant; tags: N-terminal GST; dsDNA, one strand shown. The method in brief:
as §1

In a further assay the target is T4, ETV2 (Homo sapiens, UniProt O00321 1-342).
T4 sequence: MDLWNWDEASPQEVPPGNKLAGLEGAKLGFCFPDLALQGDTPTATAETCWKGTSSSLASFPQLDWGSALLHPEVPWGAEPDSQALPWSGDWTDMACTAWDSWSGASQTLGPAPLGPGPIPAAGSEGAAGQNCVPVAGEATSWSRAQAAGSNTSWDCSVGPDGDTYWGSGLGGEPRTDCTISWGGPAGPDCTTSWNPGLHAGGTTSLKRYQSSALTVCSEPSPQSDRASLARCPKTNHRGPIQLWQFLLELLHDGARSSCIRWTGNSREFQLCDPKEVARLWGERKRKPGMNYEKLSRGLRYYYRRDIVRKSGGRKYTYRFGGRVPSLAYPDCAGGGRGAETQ
As to conditions: protein: recombinant; tags: N-terminal GST; dsDNA, one strand shown. The method in brief: as §1

The target of the next assay is T5, ELF3 (Homo sapiens, UniProt P78545 1-371).
T5 sequence: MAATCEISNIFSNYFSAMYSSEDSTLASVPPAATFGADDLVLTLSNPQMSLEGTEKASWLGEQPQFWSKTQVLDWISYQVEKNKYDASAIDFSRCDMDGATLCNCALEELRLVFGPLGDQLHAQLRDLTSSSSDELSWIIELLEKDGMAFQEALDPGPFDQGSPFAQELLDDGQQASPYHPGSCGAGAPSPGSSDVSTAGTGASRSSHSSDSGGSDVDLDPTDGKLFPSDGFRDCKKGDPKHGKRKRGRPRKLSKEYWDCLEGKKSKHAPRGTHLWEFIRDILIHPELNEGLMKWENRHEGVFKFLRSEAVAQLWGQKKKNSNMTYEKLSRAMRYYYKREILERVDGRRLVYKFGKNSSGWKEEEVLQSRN
The note with it: protein: recombinant; tags: N-terminal GST; dsDNA, one strand shown. The method in brief:
as §1

A further assay concerns the target CRX (Homo sapiens, UniProt O43186 1-299). The note with it: protein: recombinant; tags: N-terminal GST; dsDNA, one strand shown. The method in brief: as §1
The next assay deals with ETV1 (Homo sapiens, UniProt P50549 1-477). The note with it: protein: recombinant; tags: N-terminal GST; dsDNA, one strand shown. In a few lines: as §1
Chain of ETV1 (P50549 whole entry): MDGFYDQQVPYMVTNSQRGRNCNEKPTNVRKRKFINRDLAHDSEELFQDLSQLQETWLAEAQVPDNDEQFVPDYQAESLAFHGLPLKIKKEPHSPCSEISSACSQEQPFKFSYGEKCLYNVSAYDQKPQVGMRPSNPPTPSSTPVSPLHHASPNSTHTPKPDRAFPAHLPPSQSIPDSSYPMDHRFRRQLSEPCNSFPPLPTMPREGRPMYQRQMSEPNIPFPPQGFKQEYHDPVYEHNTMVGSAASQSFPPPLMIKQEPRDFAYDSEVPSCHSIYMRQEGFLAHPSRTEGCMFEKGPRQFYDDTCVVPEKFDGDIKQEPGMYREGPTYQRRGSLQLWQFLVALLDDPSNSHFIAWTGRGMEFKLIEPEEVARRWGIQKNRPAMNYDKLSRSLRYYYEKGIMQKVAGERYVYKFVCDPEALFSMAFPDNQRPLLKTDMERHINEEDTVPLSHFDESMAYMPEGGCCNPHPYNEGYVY
For another assay, the target named is T6, ERF (Homo sapiens, UniProt P50548 1-548).
T6 sequence: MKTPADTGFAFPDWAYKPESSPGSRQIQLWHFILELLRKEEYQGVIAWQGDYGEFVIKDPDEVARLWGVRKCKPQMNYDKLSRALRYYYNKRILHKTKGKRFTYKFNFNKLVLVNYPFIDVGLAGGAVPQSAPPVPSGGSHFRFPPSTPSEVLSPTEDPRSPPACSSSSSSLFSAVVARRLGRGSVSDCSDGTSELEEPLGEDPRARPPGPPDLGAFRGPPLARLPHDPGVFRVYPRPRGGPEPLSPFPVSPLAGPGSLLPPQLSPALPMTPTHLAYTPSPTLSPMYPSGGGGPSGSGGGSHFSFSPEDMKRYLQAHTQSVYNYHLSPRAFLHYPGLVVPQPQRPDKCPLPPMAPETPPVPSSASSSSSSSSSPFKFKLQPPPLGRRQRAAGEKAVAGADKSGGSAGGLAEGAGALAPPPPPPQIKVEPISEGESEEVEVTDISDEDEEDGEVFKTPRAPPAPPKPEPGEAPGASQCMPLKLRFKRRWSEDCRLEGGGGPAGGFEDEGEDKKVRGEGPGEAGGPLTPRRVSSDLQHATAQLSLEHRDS
As to conditions: protein: recombinant; tags: N-terminal GST; dsDNA, one strand shown. In a few lines:
as §1

In another assay the target is T7, ETV3L (Homo sapiens, UniProt Q6ZN32 1-361).
T7 sequence: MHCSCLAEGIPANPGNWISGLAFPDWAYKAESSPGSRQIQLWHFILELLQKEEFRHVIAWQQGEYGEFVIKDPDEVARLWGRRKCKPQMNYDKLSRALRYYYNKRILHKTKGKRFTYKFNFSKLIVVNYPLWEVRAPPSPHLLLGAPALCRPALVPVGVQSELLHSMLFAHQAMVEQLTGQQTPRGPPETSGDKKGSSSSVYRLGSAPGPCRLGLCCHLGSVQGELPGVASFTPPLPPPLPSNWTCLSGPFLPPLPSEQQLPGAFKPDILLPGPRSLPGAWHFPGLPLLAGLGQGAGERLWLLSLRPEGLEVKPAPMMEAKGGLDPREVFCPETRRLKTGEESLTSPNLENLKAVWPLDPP
As to conditions: protein: recombinant; tags: N-terminal GST; dsDNA, one strand shown. The method in brief: as §1

In the next assay the target is T8, ETS2 (Homo sapiens, UniProt P15036 1-469).
T8 sequence: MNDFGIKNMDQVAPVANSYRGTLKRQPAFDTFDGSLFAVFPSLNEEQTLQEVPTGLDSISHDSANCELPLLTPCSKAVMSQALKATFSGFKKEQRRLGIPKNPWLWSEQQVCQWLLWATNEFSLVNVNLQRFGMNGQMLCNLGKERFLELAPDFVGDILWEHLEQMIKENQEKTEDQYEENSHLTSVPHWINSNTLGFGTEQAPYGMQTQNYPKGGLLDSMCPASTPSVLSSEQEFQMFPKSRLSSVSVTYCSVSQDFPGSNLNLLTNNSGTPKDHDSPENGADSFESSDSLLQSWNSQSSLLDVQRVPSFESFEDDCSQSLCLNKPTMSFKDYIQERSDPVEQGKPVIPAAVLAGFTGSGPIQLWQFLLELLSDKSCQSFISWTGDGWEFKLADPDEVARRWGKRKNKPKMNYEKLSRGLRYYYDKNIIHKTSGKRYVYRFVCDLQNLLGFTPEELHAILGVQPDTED
The note with it: protein: recombinant; tags: N-terminal GST; dsDNA, one strand shown. The method in brief: as §1

The next assay concerns the target T9, SPDEF (Homo sapiens, UniProt O95238 1-335).
T9 sequence: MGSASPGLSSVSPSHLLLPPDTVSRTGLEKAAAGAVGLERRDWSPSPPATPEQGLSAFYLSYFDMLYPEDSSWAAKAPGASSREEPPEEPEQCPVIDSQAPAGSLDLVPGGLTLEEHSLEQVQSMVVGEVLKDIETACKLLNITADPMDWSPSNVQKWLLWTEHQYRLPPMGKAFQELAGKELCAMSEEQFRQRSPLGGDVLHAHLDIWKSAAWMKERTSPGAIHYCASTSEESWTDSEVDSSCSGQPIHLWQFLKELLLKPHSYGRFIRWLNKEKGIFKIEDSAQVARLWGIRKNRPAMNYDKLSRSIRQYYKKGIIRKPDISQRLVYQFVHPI
As to conditions: protein: recombinant; tags: N-terminal GST; dsDNA, one strand shown. The method in brief: as §1

The target in another assay is T10, ETV7 (Homo sapiens, UniProt Q9Y603 1-341).
T10 sequence: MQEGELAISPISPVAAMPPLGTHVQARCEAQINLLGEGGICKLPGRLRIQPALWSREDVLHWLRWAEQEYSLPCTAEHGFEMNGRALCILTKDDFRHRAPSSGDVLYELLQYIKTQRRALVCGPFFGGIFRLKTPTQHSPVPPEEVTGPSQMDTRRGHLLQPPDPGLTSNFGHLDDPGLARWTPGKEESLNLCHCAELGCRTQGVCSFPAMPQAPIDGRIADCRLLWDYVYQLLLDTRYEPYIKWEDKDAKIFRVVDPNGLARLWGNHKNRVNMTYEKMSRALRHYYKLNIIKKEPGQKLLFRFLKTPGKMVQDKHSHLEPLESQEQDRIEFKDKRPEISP
As to conditions: protein: recombinant; tags: N-terminal GST; dsDNA, one strand shown. In a few lines: as §1

The target of the next assay is T11, ELF5 (Homo sapiens, UniProt Q9UKW6-2 1-255).
T11 sequence: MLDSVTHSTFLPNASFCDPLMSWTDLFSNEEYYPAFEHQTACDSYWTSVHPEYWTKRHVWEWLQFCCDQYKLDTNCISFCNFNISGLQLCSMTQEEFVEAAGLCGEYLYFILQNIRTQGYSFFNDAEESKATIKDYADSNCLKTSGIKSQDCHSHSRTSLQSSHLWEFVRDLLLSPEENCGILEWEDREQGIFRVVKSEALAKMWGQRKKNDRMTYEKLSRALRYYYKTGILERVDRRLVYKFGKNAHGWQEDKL
The note with it: protein: recombinant; tags: N-terminal GST; dsDNA, one strand shown. In a few lines: as §1

For the next assay, the target named is T12, ETV3 (Homo sapiens, UniProt P41162-2 1-143).
T12 sequence: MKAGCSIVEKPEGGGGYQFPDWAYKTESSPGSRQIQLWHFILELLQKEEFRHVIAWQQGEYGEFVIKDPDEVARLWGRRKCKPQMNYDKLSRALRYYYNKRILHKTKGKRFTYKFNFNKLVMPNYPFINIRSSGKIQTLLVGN
As to conditions: protein: recombinant; tags: N-terminal GST; dsDNA, one strand shown. The method in brief: as §1

For a further assay, the target named is ETV6 (Homo sapiens, UniProt P41212 1-452). The note with it: protein: recombinant; tags: N-terminal GST; dsDNA, one strand shown. The method in brief: as §1
Chain of ETV6 (P41212 whole entry): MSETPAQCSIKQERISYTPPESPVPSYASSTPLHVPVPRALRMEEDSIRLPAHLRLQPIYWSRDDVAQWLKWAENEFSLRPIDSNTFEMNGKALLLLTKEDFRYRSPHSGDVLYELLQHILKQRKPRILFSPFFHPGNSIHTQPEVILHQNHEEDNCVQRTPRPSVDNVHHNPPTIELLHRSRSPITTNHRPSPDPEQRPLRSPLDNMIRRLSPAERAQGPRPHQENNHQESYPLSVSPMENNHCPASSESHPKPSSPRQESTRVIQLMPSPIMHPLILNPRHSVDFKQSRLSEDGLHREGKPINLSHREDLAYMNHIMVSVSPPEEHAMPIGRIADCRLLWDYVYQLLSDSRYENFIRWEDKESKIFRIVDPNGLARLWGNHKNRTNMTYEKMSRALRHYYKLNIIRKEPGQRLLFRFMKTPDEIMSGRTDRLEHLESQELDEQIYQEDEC

Chain of CRX (O43186 whole entry): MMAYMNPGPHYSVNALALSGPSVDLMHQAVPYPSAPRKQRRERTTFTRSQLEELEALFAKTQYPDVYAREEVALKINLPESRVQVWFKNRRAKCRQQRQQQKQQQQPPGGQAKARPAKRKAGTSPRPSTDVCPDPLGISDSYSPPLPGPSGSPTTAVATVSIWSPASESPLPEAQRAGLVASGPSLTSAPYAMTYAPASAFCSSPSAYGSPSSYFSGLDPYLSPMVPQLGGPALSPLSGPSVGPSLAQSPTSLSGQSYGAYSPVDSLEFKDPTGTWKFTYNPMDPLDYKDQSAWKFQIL
Chain of ETV5 (P41161 whole entry): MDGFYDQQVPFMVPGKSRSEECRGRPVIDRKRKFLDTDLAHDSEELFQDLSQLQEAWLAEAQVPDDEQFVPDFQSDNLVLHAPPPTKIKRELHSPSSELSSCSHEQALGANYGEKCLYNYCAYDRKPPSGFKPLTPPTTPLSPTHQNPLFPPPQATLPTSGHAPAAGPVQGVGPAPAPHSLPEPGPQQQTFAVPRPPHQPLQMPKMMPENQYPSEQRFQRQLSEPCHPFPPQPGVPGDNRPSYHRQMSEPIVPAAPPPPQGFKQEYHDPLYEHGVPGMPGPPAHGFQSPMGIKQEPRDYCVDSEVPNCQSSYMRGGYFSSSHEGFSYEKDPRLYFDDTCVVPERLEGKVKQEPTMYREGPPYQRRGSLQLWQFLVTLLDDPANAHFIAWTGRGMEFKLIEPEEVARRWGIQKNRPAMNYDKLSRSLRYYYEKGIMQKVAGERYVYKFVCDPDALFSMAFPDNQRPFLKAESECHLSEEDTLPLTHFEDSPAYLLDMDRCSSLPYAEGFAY
Chain of HSF1 (Q00613 whole entry): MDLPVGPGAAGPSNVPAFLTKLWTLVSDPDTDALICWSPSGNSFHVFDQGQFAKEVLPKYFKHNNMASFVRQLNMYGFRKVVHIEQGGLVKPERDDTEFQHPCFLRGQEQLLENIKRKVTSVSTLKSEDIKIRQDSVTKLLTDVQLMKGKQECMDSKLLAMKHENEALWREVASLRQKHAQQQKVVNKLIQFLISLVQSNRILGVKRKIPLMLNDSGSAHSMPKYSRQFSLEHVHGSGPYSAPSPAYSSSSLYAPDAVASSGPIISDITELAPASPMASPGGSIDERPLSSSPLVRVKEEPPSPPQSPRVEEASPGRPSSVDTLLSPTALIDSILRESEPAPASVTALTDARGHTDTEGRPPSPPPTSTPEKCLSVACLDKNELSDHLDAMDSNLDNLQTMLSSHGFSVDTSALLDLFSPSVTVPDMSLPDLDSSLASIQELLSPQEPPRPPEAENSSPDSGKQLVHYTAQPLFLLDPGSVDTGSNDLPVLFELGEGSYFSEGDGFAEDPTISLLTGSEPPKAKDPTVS

For GTATAT, the binding signal in the assay with FEV was 1.06 fold enrichment (6-mer frequency, TF over GST control); with ETV5, 1.19 fold enrichment (6-mer frequency, TF over GST control); with HSF1, 1.04 fold enrichment (6-mer frequency, TF over GST control); with SPIC, 1.18 fold enrichment (6-mer frequency, TF over GST control); in the assay with ELF4, 1.17 fold enrichment (6-mer frequency, TF over GST control); in the assay with ELK4, 1.21 fold enrichment (6-mer frequency, TF over GST control). Besides, the binding signal with ETV2 is 1.12 fold enrichment (6-mer frequency, TF over GST control); with ELF3, 1.02 fold enrichment (6-mer frequency, TF over GST control); with CRX, 1.07 fold enrichment (6-mer frequency, TF over GST control); with ETV1 it was 1.18 fold enrichment (6-mer frequency, TF over GST control); with ERF, 1.11 fold enrichment (6-mer frequency, TF over GST control); with ETV3L it was 1.16 fold enrichment (6-mer frequency, TF over GST control). In addition, the binding signal with ETS2 is 1.14 fold enrichment (6-mer frequency, TF over GST control); with SPDEF, 1.37 fold enrichment (6-mer frequency, TF over GST control); with ETV7, 1.13 fold enrichment (6-mer frequency, TF over GST control); in the assay with ELF5, 1.15 fold enrichment (6-mer frequency, TF over GST control); in the assay with ETV3, 1.25 fold enrichment (6-mer frequency, TF over GST control); with ETV6, 1.09 fold enrichment (6-mer frequency, TF over GST control).
